In general, inhibition refers to the relative decrease from the control value, in per cent.

Here are results for 16 compounds from ChEMBL document CHEMBL1961873, “Compounds: GSK PKIS; Assays: Nanosyn kinase panel” (2012).

In assay [1] the target is 5'-AMP-activated protein kinase catalytic subunit alpha-2 (Homo sapiens) (UniProt P54646). The settings on record: at 1 µM.
In assay [2] the target is T1, NUAK family SNF1-like kinase 1 (Homo sapiens) (UniProt O60285).
T1 sequence (whole entry): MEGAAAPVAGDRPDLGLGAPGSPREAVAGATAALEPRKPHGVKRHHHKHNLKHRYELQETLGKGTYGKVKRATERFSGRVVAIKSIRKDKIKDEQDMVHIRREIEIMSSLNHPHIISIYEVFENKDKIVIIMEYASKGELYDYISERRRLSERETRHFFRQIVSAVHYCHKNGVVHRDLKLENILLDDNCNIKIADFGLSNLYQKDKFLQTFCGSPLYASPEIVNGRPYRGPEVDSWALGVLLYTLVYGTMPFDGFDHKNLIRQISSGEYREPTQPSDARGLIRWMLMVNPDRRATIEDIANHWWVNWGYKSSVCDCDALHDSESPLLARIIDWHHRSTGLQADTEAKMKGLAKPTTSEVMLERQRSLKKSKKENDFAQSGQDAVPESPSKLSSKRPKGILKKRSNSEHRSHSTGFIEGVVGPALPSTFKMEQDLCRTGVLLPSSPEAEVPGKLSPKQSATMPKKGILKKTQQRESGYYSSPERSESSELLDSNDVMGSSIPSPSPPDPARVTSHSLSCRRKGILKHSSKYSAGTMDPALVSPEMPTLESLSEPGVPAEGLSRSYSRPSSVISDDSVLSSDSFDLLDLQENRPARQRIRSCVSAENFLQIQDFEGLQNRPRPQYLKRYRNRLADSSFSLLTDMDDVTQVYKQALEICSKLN
The settings on record: at 0.1 µM.

Assay [3] addresses T1, NUAK family SNF1-like kinase 1 (Homo sapiens). The settings on record: at 1 µM.
Assay [4] addresses T2, Serine/threonine-protein kinase BRSK1 (Homo sapiens) (UniProt Q8TDC3).
T2 sequence (whole entry): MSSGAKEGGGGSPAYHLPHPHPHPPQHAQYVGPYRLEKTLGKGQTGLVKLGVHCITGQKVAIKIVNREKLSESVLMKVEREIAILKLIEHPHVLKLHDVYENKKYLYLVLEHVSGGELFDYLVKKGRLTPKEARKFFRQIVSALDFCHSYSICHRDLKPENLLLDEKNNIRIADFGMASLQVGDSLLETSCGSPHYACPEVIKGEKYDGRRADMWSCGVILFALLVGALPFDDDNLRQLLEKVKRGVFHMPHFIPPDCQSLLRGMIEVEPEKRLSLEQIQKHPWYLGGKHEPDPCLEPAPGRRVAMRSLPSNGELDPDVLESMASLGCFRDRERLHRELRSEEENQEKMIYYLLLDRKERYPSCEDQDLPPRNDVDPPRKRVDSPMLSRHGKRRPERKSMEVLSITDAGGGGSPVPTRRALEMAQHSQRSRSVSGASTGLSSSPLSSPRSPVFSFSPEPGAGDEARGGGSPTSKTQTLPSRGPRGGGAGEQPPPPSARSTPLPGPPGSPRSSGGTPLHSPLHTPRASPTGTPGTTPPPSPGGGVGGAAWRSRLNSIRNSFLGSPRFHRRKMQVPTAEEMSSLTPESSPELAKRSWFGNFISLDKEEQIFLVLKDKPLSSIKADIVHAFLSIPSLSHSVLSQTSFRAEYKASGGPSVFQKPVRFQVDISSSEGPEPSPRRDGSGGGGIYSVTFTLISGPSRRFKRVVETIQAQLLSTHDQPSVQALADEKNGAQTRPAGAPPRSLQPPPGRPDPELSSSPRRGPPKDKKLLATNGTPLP
The settings on record: at 0.1 µM.

For assay [5], the target named is T2, Serine/threonine-protein kinase BRSK1 (Homo sapiens). Conditions: at 1 µM.
Assay [6] addresses T3, Serine/threonine-protein kinase BRSK2 (Homo sapiens) (UniProt Q8IWQ3).
T3 sequence (whole entry): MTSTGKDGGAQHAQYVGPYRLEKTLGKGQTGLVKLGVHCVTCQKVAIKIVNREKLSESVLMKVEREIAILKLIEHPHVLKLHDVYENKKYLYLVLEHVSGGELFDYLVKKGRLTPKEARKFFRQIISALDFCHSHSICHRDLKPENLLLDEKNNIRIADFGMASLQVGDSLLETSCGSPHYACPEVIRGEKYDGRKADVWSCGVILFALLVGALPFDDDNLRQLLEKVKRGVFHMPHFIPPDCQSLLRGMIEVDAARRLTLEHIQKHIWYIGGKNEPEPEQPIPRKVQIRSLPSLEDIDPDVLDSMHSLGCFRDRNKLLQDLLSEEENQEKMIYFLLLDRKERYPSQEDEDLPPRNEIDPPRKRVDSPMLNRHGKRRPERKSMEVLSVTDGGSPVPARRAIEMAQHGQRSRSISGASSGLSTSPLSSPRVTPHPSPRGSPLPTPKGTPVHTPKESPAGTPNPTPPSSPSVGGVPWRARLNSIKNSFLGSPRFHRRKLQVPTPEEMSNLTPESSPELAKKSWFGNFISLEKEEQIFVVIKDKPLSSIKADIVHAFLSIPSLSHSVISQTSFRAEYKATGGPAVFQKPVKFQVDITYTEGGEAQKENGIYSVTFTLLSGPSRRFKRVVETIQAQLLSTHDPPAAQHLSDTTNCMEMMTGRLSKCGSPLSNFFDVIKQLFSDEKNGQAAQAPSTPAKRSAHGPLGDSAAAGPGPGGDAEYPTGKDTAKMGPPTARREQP
Conditions: at 0.1 µM.

Assay [7] addresses T3, Serine/threonine-protein kinase BRSK2 (Homo sapiens). Conditions: at 1 µM.
Assay [8] deals with Calcium/calmodulin-dependent protein kinase type 1D (Homo sapiens) (UniProt Q8IU85). Conditions: at 0.1 µM.
Sequence of Calcium/calmodulin-dependent protein kinase type 1D (Homo sapiens) (Q8IU85 whole entry, looked up): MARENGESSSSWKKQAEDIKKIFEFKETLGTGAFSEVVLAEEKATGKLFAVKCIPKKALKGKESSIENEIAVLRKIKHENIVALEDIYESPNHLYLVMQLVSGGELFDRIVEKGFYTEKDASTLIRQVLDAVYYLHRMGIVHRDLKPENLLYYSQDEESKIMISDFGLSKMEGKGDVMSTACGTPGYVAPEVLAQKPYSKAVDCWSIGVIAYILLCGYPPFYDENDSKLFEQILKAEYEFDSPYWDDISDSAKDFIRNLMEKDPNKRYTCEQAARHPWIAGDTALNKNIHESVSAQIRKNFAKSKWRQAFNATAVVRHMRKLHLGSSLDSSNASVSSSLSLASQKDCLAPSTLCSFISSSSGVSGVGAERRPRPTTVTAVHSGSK
Assay [9] has the same target. Conditions: at 1 µM.
The target of assay [10] is Calcium/calmodulin-dependent protein kinase type II subunit alpha (Homo sapiens) (UniProt Q9UQM7). The settings on record: at 0.1 µM.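 Note: reported values are averages (mean inhibition of CAMK2A).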
Sequence of Calcium/calmodulin-dependent protein kinase type II subunit alpha (Homo sapiens) (Q9UQM7 whole entry): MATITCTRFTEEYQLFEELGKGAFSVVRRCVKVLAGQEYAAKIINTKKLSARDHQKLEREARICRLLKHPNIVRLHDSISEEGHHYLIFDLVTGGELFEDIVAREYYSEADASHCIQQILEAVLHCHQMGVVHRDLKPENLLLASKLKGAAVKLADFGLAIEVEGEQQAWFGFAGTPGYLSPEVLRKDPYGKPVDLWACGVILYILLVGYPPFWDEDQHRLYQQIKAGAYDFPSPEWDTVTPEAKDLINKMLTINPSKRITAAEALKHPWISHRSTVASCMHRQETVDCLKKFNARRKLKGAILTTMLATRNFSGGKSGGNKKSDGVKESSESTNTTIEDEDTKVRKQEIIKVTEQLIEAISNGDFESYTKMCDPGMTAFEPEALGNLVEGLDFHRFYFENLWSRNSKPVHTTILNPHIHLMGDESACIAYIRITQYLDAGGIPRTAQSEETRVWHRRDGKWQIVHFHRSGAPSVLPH

Sequence of 5'-AMP-activated protein kinase catalytic subunit alpha-2 (Homo sapiens) (P54646 whole entry, looked up): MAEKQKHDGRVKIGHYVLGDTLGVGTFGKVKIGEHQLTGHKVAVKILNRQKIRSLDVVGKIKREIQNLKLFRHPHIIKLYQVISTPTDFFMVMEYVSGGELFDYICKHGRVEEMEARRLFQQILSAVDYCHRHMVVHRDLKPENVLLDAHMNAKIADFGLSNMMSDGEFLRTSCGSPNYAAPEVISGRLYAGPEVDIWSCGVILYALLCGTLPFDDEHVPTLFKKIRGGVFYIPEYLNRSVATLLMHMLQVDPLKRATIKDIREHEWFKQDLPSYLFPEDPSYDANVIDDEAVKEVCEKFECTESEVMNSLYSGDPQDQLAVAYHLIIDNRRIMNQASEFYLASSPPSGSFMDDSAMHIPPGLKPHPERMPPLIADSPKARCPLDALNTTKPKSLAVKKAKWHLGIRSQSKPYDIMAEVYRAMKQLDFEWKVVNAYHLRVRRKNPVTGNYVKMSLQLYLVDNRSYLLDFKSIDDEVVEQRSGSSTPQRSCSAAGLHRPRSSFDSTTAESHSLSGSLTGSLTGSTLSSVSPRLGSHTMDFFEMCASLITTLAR

`CCCN1CCC=C(c2ccc(Nc3nc(Nc4ccccc4C(N)=O)c4cc[nH]c4n3)c(C)c2)C1`: the inhibition turned out to be 14.5% in assay [1]; 48.4% in [2]; 69.8% in assay [3]; 3.51% in assay [4]; 4.05% in assay [5]; 2.36% in [6]. In addition, the inhibition in assay [7] is 6.53%; in assay [8], 1.21%; in assay [9], 12.8%; in assay [10] it was 3.75%.

Turning to `Fc1cccc(COc2ccc(Nc3ncnc4sc(-c5cccs5)cc34)cc2Cl)c1`, the inhibition in assay [1] was 0.62%; in [2], 4.02%; in assay [3] it was 7.65%; in [4], 0.56%; in [5], -0.44%; in assay [6], 0.22%. The inhibition in [7] is 1.9%; in [8] it was -1.31%; in [9] it was 0.18%; in assay [10], -3%.

With `CCn1c(-c2nonc2N)nc2cncc(C(=O)N3CCNCC3)c21`, the inhibition in [1] is 3.25%; in assay [2], -0.04%; in assay [3], 2.51%; in assay [4], 2.38%; in assay [5] it was -2.27%; in [6] it was -0.27%. The inhibition in [7] was found to be 2.15%; in assay [8], 0.79%; in [9], 2.87%; in assay [10], 4.62%.

On to `NC(=O)c1cccc(Nc2nccc(Nc3cccc4[nH]ncc34)n2)c1`, for which the inhibition in assay [1] was found to be 11%; in assay [2], 40.5%; in assay [3], 80.7%; in [4], 3.32%; in assay [5] it was 22%; in [6] it was 2.15%. In addition, the inhibition in [7] is 19.3%; in assay [8], 0.34%; in [9], 4.12%; in [10], -4.01%.

Consider `CC(=O)Nc1cccc(C#Cc2cncnc2Nc2ccc(OCc3cccc(F)c3)c(Cl)c2)n1`, for which the inhibition was -0.66% in [1]; 2.57% in [2]; 1.97% in assay [3]; -1.43% in assay [4]; 5.34% in [5]; 1.19% in [6]. The inhibition was determined as 5.79% in assay [7], 0.41% in assay [8], 0.25% in assay [9] and 0.69% in assay [10].

For the compound `Cc1nn(C)c2cc(N(C)c3ccnc(Nc4cccc(S(N)(=O)=O)c4)n3)ccc12`, the inhibition was 3.54% in assay [1]; 20.6% in assay [2]; 64.2% in assay [3]; 1.45% in assay [4]; 0.63% in [5]; 0.72% in [6]. Further, the inhibition in [7] is 4.4%; in assay [8] it was 0.85%; in assay [9], 3.14%; in [10], 1.6%.

For `CS(=O)(=O)CCNCc1nc(-c2ccc3ncnc(Nc4ccc(F)c(Cl)c4)c3c2)cs1`, the inhibition is 1.32% in assay [1]; 2.92% in assay [2]; 2% in assay [3]; 0.92% in assay [4]; 1.59% in assay [5]; 2.32% in assay [6]. Also, the inhibition in assay [7] came out at 6.52%; in assay [8], 1.26%; in assay [9], 1.23%; in assay [10], 5.16%.

Turning to `Nc1ncnc2occ(-c3ccc(NC(=O)Nc4cc(C(F)(F)F)cc(C(F)(F)F)c4)cc3)c12`, the inhibition in assay [1] worked out at 4.79%; in assay [2], 1.19%; in [3], 2.22%; in assay [4] it was 1.78%; in assay [5] it was 3.44%; in assay [6] it was 1.11%. Besides, the inhibition came to 0.11% in assay [7], 1.67% in assay [8], 4.38% in [9] and 3.17% in assay [10].

Regarding `CCn1c(-c2nonc2N)nc2c(C#CC(C)(C)O)nc(CN3CCCC3)cc21`, the inhibition in assay [1] is 6.62%; in [2], -8.68%; in assay [3], 2.69%; in [4] it was 0.47%; in assay [5], 2.17%; in [6] it was 1.38%. The inhibition was 3.23% in assay [7], 1.23% in assay [8], 2.08% in assay [9] and -0.97% in [10].

For the compound `O=C1NC(=O)C(N2CCc3ccccc32)=C1c1ccc(Cl)cc1`, the inhibition in assay [1] came out at 5.78%; in [2], 4.44%; in assay [3], 7.39%; in [4] it was 3.67%; in [5], 5.07%; in assay [6], 2.92%. Also, the inhibition in [7] came to 3.2%; in assay [8] it was 0.76%; in assay [9], 1.55%; in [10] it was 4.4%.

Consider `CC1=C(C(=O)Nc2ccc3[nH]ncc3c2)C(c2ccc3ccccc3c2)CC(=O)N1` (stereo not given), for which the inhibition in [1] was determined as 11.5%; in [2] it was 7.78%; in assay [3], 43.5%; in [4], 1.91%; in [5], 20.8%; in [6], 3.96%. For the same compound, the inhibition in assay [7] was 31.3%; in [8], -0.51%; in assay [9], 0.49%; in assay [10] it was -0.08%.

`CCn1c(-c2nonc2N)nc2c(N3CCCC3)nccc21`: the inhibition in assay [1] is 0.77%; in assay [2] it was 4.51%; in [3] it was 0.95%; in assay [4], 1.14%; in assay [5] it was 1.31%; in [6], 1.48%. The inhibition was 3.56% in assay [7], -0.31% in assay [8], -0.81% in [9] and -1.53% in [10].

Turning to `CN(C)c1cc2c(Nc3ccc4nc(Cc5ccccc5)[nH]c4c3)ncnc2cn1`, the inhibition in assay [1] amounted to 4.85%; in [2], 0.74%; in assay [3], 1.76%; in [4] it was 3.31%; in assay [5], 4.38%; in [6], 3.85%. Moreover, the inhibition was 4.52% in assay [7], 1.13% in [8], 0.72% in assay [9] and 4.11% in [10].

For `c1cnn2ncc(-c3ccnc(Nc4ccc5c(c4)OCCO5)n3)c2c1`, the inhibition amounted to 12.6% in assay [1]; 52.8% in assay [2]; 83.2% in assay [3]; 0.46% in assay [4]; 6.78% in assay [5]; 2.51% in assay [6]. Moreover, the inhibition is 9.28% in assay [7], 1.5% in [8], 5.85% in assay [9] and 5.45% in assay [10].

With `O=C1Nc2ccc(C(=O)c3ccco3)cc2C1=Cc1cc(Cl)c(O)c(Cl)c1`, the inhibition is 10.8% in assay [1]; 2.94% in [2]; 10.8% in assay [3]; 1.94% in assay [4]; 8.43% in assay [5]; 3.02% in assay [6]. Besides, the inhibition in assay [7] was 13.1%; in assay [8], -0.26%; in [9] it was 0.48%; in assay [10], 3.4%.

Regarding `CN1CCC(C(=O)Nc2n[nH]c3nnc(-c4ccccc4)cc23)CC1`, the inhibition in [1] amounted to 5.01%; in assay [2], 1.18%; in assay [3], 3.89%; in [4], 1.14%; in [5], 4.22%; in assay [6], 2.62%. The inhibition in [7] turned out to be 6.52%; in assay [8] it was 0.42%; in assay [9], 1.89%; in [10], 3.75%.
